# Reference: PubChem BioAssay (NCATS)
# Inconclusive results are not listed. Active and inactive are the calls of the source. Unless noted, calls come from the whole dose curve; as a rule, active = well fitted curve in the direction sought with a large enough effect; inconclusive = small, poorly fitted or top-dose-only effect, or another doubt; inactive = no such curve, though single readings can be large; an effect the other way counts as inactive or inconclusive.
# Legend:
# [1] = target: Lysosomal acid glucosylceramidase (Homo sapiens) (UniProt P04062); test: Glucocerebrosidase-p2 (AID 348; in the data active = potency below about 10 µM; note: potency is the fitted concentration of half-maximal effect); settings: purified GBA, blue fluorogenic substrate, 40 min
# Sequence of Lysosomal acid glucosylceramidase (Homo sapiens) (P04062 whole entry, looked up): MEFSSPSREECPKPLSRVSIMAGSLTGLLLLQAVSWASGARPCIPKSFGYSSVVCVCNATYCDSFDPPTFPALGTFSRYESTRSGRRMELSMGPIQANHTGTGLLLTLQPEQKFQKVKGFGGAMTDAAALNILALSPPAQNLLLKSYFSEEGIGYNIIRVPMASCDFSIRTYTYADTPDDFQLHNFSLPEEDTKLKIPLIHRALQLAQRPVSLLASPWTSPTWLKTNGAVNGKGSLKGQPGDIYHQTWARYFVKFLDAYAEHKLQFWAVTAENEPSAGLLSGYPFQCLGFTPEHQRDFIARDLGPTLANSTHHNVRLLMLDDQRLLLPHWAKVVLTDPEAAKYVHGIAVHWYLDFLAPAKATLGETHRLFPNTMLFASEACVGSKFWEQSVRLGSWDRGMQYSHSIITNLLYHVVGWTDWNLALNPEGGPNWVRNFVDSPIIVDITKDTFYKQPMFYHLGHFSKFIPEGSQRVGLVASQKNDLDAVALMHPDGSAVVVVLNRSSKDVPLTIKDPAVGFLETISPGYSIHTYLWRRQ
# Procedure, shortened: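 Compounds titrated from 0.6 nM upwards against 0.2 nM enzyme in pH 5.9 citric acid/KH2PO4, taurocholate, tween-20; blue fluorogenic substrate 80 uM, 40 min room temperature, stopped and read Ex 365/Em 440 for AC50.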
# [2] = target: Cytochrome P450 1A2 (Homo sapiens) (UniProt P05177); test: p450-cyp1a2 (AID 410; calls by dose curve; note: potency is the fitted concentration of half-maximal effect;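 for activity change, negative = inhibition: -100% = full effect of reference inhibitor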); settings: recombinant CYP1A2, luciferin-ME demethylation, luminescence; series mostly up to 57 µM
# Sequence of Cytochrome P450 1A2 (Homo sapiens) (P05177 whole entry, looked up): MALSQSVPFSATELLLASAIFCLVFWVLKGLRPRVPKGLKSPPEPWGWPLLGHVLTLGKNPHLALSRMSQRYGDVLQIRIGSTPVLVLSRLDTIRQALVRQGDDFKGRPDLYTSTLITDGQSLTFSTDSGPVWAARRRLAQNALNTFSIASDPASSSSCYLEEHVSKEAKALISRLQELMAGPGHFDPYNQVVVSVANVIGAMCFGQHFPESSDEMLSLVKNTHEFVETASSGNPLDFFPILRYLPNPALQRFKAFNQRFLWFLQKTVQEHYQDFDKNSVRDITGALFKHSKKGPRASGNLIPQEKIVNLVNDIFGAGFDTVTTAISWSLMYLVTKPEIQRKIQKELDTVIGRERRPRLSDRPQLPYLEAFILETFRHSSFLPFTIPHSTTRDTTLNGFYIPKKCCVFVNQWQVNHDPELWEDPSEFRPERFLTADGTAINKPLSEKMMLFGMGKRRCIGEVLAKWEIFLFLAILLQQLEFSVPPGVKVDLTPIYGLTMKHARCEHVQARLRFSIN
# Procedure, shortened: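 Human CYP1A2 (20nM) demethylated Luciferin-ME at its Km (100uM) in 100mM KPO4. After 10 min compound preincubation, NADPH regeneration ran the reaction 60 min at room temperature. Luciferin was read by luminescence, normalized to 57 uM furafylline.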
# [3] = target: Glucocorticoid receptor (Homo sapiens) (UniProt P04150); test: GR-GFP Redistribution (AID 450;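 active = compounds whose dose series gives a full or clear partial fitted curve of increased nuclear translocation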; note: potency is the fitted concentration of half-maximal effect); settings: U2OS GR-GFP nuclear translocation, laser cytometry, 2 h
# Sequence of Glucocorticoid receptor (Homo sapiens) (P04150 whole entry, looked up, the tested form may be a part): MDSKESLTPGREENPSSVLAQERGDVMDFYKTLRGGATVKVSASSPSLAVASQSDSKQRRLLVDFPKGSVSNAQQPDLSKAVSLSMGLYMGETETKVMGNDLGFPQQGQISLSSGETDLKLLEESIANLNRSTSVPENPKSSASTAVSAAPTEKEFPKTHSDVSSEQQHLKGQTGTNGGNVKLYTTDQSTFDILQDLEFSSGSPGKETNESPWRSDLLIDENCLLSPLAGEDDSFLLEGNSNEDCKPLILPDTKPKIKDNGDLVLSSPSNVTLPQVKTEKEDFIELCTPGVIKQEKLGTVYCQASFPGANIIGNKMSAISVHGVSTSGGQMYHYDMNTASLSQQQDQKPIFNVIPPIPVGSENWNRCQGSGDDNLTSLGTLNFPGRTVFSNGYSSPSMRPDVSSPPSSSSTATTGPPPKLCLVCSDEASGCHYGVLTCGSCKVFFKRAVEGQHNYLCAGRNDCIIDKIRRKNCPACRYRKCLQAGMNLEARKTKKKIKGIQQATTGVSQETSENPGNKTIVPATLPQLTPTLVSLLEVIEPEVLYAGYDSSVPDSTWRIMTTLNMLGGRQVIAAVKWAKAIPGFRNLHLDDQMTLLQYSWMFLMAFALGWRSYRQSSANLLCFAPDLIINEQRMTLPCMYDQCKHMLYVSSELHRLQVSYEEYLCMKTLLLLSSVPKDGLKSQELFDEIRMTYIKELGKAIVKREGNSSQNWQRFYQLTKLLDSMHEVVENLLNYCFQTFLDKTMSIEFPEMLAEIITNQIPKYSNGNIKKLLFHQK
# [4] = target: Glucocorticoid receptor (Homo sapiens) (UniProt P04150); test: GR-EFC Redistribution (AID 451; calls by dose curve; note: potency is the fitted concentration of half-maximal effect); settings: CHO-K1 GR-EFC translocation, beta-gal luminescence, 2 h
# Procedure, shortened: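 Translocation of GR-ED fusion to nuclear EA restores b-gal, read by luminescence after 1 h room-temperature detection. Engineered CHO-K1 biosensor cells, 1,000/well, exposed 2 h at 37 C to titrations up to 46 uM final.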
# [5] = target: Mitogen-activated protein kinase 10 (Mus musculus) (UniProt Q61831); test: JNK3 AlphaScreen Assay (AID 530; active = well fitted curve in either direction with a large enough effect, not every such curve was filed as active;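 note: kinase came from lysate of stimulated human HepG2 cells; signal reports phosphorylation of biotinylated GST-cJun 1-79 at Ser73 with 10 µM ATP; % is set by controls: 0 for no effect and ±100 for the full control effect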); settings: JNK3 lysate, c-Jun phosphorylation; series mostly up to 57.1 µM
# Procedure, shortened: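 Room-temperature AlphaScreen kinase assay; pre-activated HepG2 lysate as JNK3 source, biotin-GST-cJun(1-79) substrate, 10 uM ATP, compound 15 min preincubation.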
# [6] = target: Cytochrome P450 3A4 (Homo sapiens) (UniProt P08684); test: qHTS Assay for Activators of Cytochrome P450 3A4 (AID 885); settings: recombinant CYP3A4, Luciferin-PPXE luminescence, 60 min; series mostly up to 57.1 µM; note: nearly all actives have a fitted effect of over 65% in size
# Sequence of Cytochrome P450 3A4 (Homo sapiens) (P08684 whole entry, looked up): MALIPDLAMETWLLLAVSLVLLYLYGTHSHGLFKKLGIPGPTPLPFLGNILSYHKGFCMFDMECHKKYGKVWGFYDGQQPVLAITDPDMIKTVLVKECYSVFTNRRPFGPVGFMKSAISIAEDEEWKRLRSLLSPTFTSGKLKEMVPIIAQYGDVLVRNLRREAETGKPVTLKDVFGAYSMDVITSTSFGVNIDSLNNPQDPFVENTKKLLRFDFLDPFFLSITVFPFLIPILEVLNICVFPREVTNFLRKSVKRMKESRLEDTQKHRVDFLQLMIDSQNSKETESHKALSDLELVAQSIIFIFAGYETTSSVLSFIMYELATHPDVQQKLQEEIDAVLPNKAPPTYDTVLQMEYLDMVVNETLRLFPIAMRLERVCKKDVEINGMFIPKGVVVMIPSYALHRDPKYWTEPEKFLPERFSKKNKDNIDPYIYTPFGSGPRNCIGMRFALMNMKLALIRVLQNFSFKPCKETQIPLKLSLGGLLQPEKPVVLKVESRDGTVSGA
# Procedure, shortened: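 Steps: enzyme/substrate mix dispensed; compound added, 10 min RT; NADPH regeneration solution added, 60 min RT; luciferin detection buffer stops reaction; 20 min later luminescence measured.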
# [7] = qHTS Assay for Identification of Small Molecule Agonists for Hypoxia Response Element Signaling Pathway (AID 914; active = well fitted activation curve with a large enough effect in the signal ratio, with a control signal flat, not every such curve was filed as active; the % refers to the signal ratio; note: potency is the fitted concentration of half-maximal effect; for activation: % of control where 0% means no effect); settings: ME-180 HRE-bla reporter, beta-lactamase ratio, CoCl2, 17 h; activation: stronger effect = higher value
# Procedure, shortened: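 Read-out: CCF4 FRET ratio of 460nm to 530nm emission (excitation 405nm) after 2.5 hours at room temperature, taken from HRE-bla ME-180 cells that had been exposed to compound and EC50 CoCl2 for 17 hours.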
# [8] = qHTS Assay for Lipid Storage Modulators (AID 1519; calls by dose curve); settings: Drosophila S3 cells, BODIPY lipid droplet/cell ratio, laser cytometry, cells loaded with oleic acid; for activity change, negative = inhibition: at 57.5 µM (top of the series)
# Procedure, shortened: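 Cells seeded at 5,000 per well were treated with compounds over a concentration series and loaded with oleic acid (400 uM, as added). Lipid droplet fluorescence (488 nm excitation, 500-530 nm channel) was read by laser-scanning cytometry and normalized to 20 uM Triacsin C.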
# [9] = target: Dual specificity protein kinase CLK4 (Homo sapiens) (UniProt Q9HAZ1); test: qHTS Assay for Inhibitors of CDC-like Kinase 4 (Kinase-Glo Assay) (AID 1770); settings: recombinant Clk4, Kinase-Glo ATP depletion luminescence; series mostly up to 66.7 µM; note: nearly all actives have a fitted effect of over 65% in size; note: potency is the fitted concentration of half-maximal effect
# Sequence of Dual specificity protein kinase CLK4 (Homo sapiens) (Q9HAZ1 whole entry, looked up): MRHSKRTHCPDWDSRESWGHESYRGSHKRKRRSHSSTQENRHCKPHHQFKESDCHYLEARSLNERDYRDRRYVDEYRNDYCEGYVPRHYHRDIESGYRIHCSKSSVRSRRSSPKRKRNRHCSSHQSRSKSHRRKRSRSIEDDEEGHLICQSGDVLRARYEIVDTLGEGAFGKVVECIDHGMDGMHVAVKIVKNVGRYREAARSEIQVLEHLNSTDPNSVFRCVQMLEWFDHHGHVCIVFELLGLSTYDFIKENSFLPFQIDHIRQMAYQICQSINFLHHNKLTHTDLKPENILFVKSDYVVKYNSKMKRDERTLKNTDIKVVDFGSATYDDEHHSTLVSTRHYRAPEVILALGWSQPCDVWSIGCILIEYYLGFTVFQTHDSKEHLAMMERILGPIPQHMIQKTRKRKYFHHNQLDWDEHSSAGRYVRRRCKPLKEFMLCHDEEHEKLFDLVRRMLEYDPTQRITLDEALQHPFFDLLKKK
# Procedure, shortened: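 Inhibition was judged from remaining ATP, measured by Ultra-Glo luciferase bioluminescence after Clk4 (25 nM) had acted on RS peptide at 1 uM ATP for 4.5 hours, room temperature.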
# [10] = target: Dual specificity protein kinase CLK4 (Homo sapiens) (UniProt Q9HAZ1); test: qHTS Assay for Inhibitors of CDC-like Kinase 4 (ADP-Glo Assay) (AID 1771); settings: recombinant CLK4, ADP-Glo luminescence; series mostly up to 80 µM; note: nearly all actives have a fitted effect of over 70% in size; note: potency is the fitted concentration of half-maximal effect
# Procedure, shortened: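 Clk4 (25 nM) was incubated 1 hr at room temperature with 100 uM RS repeat peptide and 1 uM ATP in buffer with 2 mM MgCl2, 0.5 mM EGTA, 2.5 mM DTT. ADP formed was quantified by ADP-Glo luminescence.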
# [11] = target: Dual specificity protein kinase CLK4 (Homo sapiens) (UniProt Q9HAZ1); test: qHTS Assay for Inhibitors of CDC-like Kinase 4 (ADP-FP Assay) (AID 1795); settings: Transcreener ADP fluorescence polarization; series mostly up to 50 µM; note: nearly all actives have a fitted effect of over 60% in size; note: potency is the fitted concentration of half-maximal effect
# Procedure, shortened: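 Inhibition of ADP formation by 6.25 nM Clk4 is measured using 1 uM ATP and 100 uM RS repeat peptide over one hour. Produced ADP displaces a fluorescent tracer from antibody, lowering polarization.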
# [12] = target: Ubiquitin carboxyl-terminal hydrolase 1 (Homo sapiens) (UniProt O94782); test: Inhibitors of USP1/UAF1: Pilot qHTS (AID 504865); settings: purified USP1/UAF1, Ub-rhodamine cleavage fluorescence; series mostly up to 54.9 µM;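 note: rhodamine fluorescence freed from ubiquitin-rhodamine substrate followed over time; top concentration of the series differs between compounds; % is set by controls: 0 for no effect and ±100 for the full control effect; nearly all actives have a fitted effect of over 35% in size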
# Sequence of Ubiquitin carboxyl-terminal hydrolase 1 (Homo sapiens) (O94782 whole entry, looked up): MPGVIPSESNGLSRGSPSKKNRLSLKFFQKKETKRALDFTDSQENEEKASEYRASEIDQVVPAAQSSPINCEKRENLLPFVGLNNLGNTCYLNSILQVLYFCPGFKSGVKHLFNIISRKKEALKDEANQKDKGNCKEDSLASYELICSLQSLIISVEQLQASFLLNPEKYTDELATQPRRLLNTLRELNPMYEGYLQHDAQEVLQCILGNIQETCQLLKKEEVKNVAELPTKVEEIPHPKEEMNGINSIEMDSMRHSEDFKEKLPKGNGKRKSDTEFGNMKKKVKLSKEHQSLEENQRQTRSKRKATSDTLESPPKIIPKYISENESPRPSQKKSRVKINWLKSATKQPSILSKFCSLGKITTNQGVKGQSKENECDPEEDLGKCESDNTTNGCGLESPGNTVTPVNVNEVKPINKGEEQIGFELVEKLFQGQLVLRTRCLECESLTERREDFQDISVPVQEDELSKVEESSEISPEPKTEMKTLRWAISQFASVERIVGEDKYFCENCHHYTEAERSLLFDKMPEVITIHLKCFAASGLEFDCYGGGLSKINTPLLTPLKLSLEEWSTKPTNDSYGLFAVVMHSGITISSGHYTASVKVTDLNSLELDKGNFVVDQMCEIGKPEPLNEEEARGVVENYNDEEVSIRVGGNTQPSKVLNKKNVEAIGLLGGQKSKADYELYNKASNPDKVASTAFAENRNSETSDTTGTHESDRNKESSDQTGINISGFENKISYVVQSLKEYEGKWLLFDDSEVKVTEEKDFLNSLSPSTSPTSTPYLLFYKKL
# Procedure, shortened: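 Kinetic fluorescence assay: 1nM USP1/UAF1, 15 min compound preincubation, then 150nM Ub-Rho; 480/540 nm.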
# [13] = Primary qHTS for small molecule stabilizers of the endoplasmic reticulum resident proteome: Secreted ER Calcium Modulated Protein (SERCaMP) assay (AID 1508630); settings: SH-SY5Y GLuc-SERCaMP (Gaussia luciferase released on ER calcium loss) secretion, thapsigargin, luminescence; series mostly up to 38.4 µM; note: % is set by controls: 0 for no effect and ±100 for the full control effect
# Procedure, shortened: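 GLuc-SERCaMP-expressing SH-SY5Y cells, pretreated 16 h with compound, are challenged with thapsigargin to empty ER calcium stores; after 4 h, coelenterazine is added directly to the medium and luminescence is imaged.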
# [14] = NFAT Signaling Pathway (AID 444; active = well fitted curve in either direction with a large enough effect, not every such curve was filed as active;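 note: carbachol stimulus at about its EC50 of 1 µM final; % is set by controls: 0 for no effect and ±100 for the full control effect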); settings: Jurkat NFAT-bla M1, carbachol, beta-lactamase ratio, 5 h; at 7.69 µM (top of the series) unless noted
# Procedure, shortened: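 Read-out: CCF4 FRET ratio (460 nm/530 nm) after 1 h RT dye loading, used for %activity and AC50 from titration series. Cells: Jurkat NFAT-β-lactamase/M1 line, treated with compound plus 1 uM carbachol for 5 h, 37 °C.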
# [15] = Stat Signaling Pathway (AID 446; active = well fitted curve in either direction with a large enough effect, not every such curve was filed as active;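 note: ME-180 cervical cancer cells given 40 pM IL-6 alongside compound; SIE-controlled beta-lactamase reporter measured as 460/530 nm FRET emission ratio; % is set by controls: 0 for no effect and ±100 for the full control effect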); settings: ME-180 SIE beta-lactamase reporter, IL-6 stimulated, 5 h; at 7.69 µM (top of the series) unless noted
# Procedure, shortened: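 Screening format detects activators and inhibitors alike: ME-180 SIE-bla cells stimulated at 40 pM IL-6 for 5 hrs with compound, then dual-emission beta-lactamase read at 405 nm excitation.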
# [16] = target: 3',5'-cyclic-AMP phosphodiesterase 4B (Homo sapiens) (UniProt Q07343); test: qHTS Assay for Inhibitors of PDE-IV (AID 607; active = well fitted activation curve with a large enough effect in the main read-out, with a control signal flat, not every such curve was filed as active; note: % of control where 0% means no effect); settings: HEK293 ACTOne CNG channel cells, membrane potential fluorescence; series mostly up to 22.9 µM
# Sequence of 3',5'-cyclic-AMP phosphodiesterase 4B (Homo sapiens) (Q07343 whole entry, looked up): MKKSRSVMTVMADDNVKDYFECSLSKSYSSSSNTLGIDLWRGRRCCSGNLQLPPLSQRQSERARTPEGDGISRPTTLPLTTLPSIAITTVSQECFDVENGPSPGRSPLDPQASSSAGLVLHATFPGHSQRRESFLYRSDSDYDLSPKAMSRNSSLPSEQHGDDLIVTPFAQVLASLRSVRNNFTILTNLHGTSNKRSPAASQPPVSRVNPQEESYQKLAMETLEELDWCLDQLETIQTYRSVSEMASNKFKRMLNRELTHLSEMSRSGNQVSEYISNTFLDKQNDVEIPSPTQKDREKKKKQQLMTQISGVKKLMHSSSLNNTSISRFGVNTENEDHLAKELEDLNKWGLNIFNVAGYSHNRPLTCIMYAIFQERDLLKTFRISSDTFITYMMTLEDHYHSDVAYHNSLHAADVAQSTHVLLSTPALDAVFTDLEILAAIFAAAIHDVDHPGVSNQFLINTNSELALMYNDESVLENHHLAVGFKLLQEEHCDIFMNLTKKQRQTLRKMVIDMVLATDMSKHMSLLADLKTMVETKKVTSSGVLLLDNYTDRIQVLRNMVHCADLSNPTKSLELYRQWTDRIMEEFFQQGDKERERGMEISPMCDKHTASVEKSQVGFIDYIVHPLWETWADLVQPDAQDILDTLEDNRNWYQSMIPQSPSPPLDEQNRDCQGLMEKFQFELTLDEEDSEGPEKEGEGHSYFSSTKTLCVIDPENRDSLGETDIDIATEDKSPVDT
# Procedure, shortened: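 The readout is membrane depolarisation from a cAMP-sensing CNG channel, detected with a potential dye at ex 535/em 590. Cells were HEK293-derived (endogenous PDE-IV) at 1000 cells/well, titrated up to 22.9 uM final.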
# [17] = target: Cytochrome P450 2C19 (Homo sapiens) (UniProt P33261); test: qHTS Assay for Inhibitors and Substrates of Cytochrome P450 2C19 (AID 899); settings: recombinant CYP2C19, luciferin-H EGE luminescence; series mostly up to 57.1 µM; note: potency is the fitted concentration of half-maximal effect; nearly all actives have a fitted effect of over 60% in size
# Sequence of Cytochrome P450 2C19 (Homo sapiens) (P33261 whole entry, looked up): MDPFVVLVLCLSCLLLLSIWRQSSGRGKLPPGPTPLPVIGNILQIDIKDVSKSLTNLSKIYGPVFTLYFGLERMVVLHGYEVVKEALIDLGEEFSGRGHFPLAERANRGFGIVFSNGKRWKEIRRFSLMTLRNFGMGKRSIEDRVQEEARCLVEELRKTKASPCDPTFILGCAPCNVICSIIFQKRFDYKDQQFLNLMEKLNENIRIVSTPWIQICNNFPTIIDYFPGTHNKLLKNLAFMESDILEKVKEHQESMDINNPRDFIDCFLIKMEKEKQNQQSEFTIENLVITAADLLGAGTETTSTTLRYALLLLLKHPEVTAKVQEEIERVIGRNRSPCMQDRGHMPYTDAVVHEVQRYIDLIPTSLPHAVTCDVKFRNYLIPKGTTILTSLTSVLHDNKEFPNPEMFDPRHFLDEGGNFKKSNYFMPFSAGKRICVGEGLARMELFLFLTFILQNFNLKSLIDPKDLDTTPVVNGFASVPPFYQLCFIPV
# Procedure, shortened: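 5nM enzyme + 10uM Luciferin-H EGE (=KM), 50mM KPO4; cpd pin-transferred, 10 min 37C; NADPH regen, 60 min 37C; stopped w/ luciferin detection reagent, 20 min; luminescence. Normalized to 57uM ketoconazole (AC100).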
# [18] = target: Cytochrome P450 3A4 (Homo sapiens) (UniProt P08684); test: qHTS Assay for Inhibitors and Substrates of Cytochrome P450 3A4 (AID 884); settings: recombinant CYP3A4, Luciferin-PPXE luminescence; series mostly up to 57.1 µM; note: potency is the fitted concentration of half-maximal effect; nearly all actives have a fitted effect of over 50% in size
# Procedure, shortened: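 20 nM human CYP3A4 with 25 uM Luciferin-PPXE (at KM) in 200 mM KPO4, preincubated 10 min with compound; NADPH regeneration started a 60 min RT reaction. Luciferin detected by luminescence, normalized to 57 uM ketoconazole as full inhibition.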
# [19] = measured here: cell count channel max response
# [20] = measured here: lipid channel max response
smiles,measurement,setting,value
CCNc1ncc2nc(-c3ccccc3)c(=O)n(Cc3cccs3)c2n1,Potency,[1],> 11.4 µM (inactive)
same,Potency,[2],0.316 µM (active)
same,Potency,[3],> 9.22 µM (inactive)
same,Potency,[4],> 46 µM (inactive)
same,outcome,[5],inactive
same,Potency,[6],inactive
same,Potency,[7],3.16 µM (active)
same,"activity change, negative = inhibition",[8],1.76% (inactive)
same,max response,[8]; [19],17.2%
same,max response,[8]; [20],16%
same,Potency,[9],inactive
same,Potency,[10],inactive
same,Potency,[11],inactive
same,Potency,[12],inactive
same,Potency,[13],inactive
CCNc1ncc2ncc(=O)n(Cc3cccs3)c2n1,Potency,[1],> 11.4 µM (inactive)
same,Potency,[2],2 µM (active)
same,"activity change, negative = inhibition",[14],-8.48% (inactive)
same,"activity, negative = inhibition",[15],-24.4% (inactive)
same,Potency,[3],> 9.22 µM (inactive)
same,Potency,[4],> 46 µM (inactive)
same,outcome,[5],inactive
same,Potency,[16],inactive
same,Potency,[6],inactive
same,activation,[7],-28.8% (inactive)
same,"activity change, negative = inhibition",[8],5.21% (inactive)
same,max response,[8]; [19],12.7%
same,max response,[8]; [20],16.4%
same,Potency,[9],3.16 µM (active)
same,Potency,[10],5.62 µM (active)
same,Potency,[11],5.01 µM (active)
same,Potency,[13],inactive
Cc1nc2cncnc2n(C2CC2)c1=O,Potency,[1],> 11.4 µM (inactive)
same,Potency,[2],15.8 µM (active)
same,"activity change, negative = inhibition",[14],2.34% (inactive)
same,"activity, negative = inhibition",[15],-12.1% (inactive)
same,Potency,[3],> 9.22 µM (inactive)
same,Potency,[4],> 46 µM (inactive)
same,outcome,[5],inactive
same,Potency,[16],inactive
same,Potency,[6],inactive
same,Potency,[17],3.98 µM (active)
same,"activity change, negative = inhibition",[8],9.2% (inactive)
same,max response,[8]; [19],24%
same,max response,[8]; [20],34.8%
same,Potency,[9],inactive
same,Potency,[10],inactive
same,Potency,[11],inactive
same,Potency,[12],inactive
same,Potency,[13],inactive
O=c1c(-c2ccc(Cl)cc2)nc2cnc(N3CCNCC3)nc2n1Cc1cccs1,Potency,[1],> 11.4 µM (inactive)
same,Potency,[2],12.6 µM (active)
same,Potency,[3],> 9.22 µM (inactive)
same,Potency,[4],> 46 µM (inactive)
same,Potency,[16],inactive
same,Potency,[18],5.01 µM (active)
same,Potency,[6],inactive
same,"activity change, negative = inhibition",[8],0.33% (inactive)
same,max response,[8]; [19],-11.5%
same,max response,[8]; [20],-12.6%
same,Potency,[9],inactive
same,Potency,[10],inactive
same,Potency,[11],inactive
same,Potency,[13],inactive
COc1cccc(Cn2c(=O)c(-c3cccc(C#N)c3)nc3cnc(N4CCN(C)CC4)nc32)c1,Potency,[1],> 11.4 µM (inactive)
same,Potency,[2],inactive
same,Potency,[3],> 9.22 µM (inactive)
same,Potency,[4],> 46 µM (inactive)
same,outcome,[5],inactive
same,Potency,[16],inactive
same,Potency,[6],inactive
same,Potency,[7],3.16 µM (active)
same,"activity change, negative = inhibition",[8],2.54% (inactive)
same,max response,[8]; [19],21.5%
same,max response,[8]; [20],24.1%
same,Potency,[9],inactive
same,Potency,[10],inactive
same,Potency,[11],inactive
same,Potency,[12],inactive
same,Potency,[13],inactive
COc1cccc(Nc2ncc3nc(CCc4ccccc4)c(=O)n(C)c3n2)c1,Potency,[1],> 11.4 µM (inactive)
same,"activity change, negative = inhibition",[14],21.6% (inactive)
same,"activity, negative = inhibition",[15],-7.18% (inactive)
same,Potency,[3],> 9.22 µM (inactive)
same,Potency,[4],> 46 µM (inactive)
same,outcome,[5],inactive
same,"activity change, negative = inhibition",[8],-10% (inactive)
same,max response,[8]; [19],27.3%
same,max response,[8]; [20],12.3%
same,Potency,[9],inactive
same,Potency,[10],inactive
same,Potency,[11],inactive
same,Potency,[12],inactive
same,Potency,[13],inactive
